Screen size: about 5,500 compounds; about 2,000 (36%) were called active. Another 18% or so got no clear call; they are omitted. Cut-off read from the data, not from the text of the source: active = normalized growth mostly below about 0.91 (no sharp cut-off); inconclusive = no clear call, values can overlap the other calls; inactive = mostly above about 0.92. The list shows a part of the results.
Assay: chemical genetic growth profiling, strain panel (AID 1159580);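 note: tested at 20 µM; growth read once vehicle control cultures reached saturation at 30 °C; 1 = growth at the plate median or of vehicle wells; lower values mean less growth of the strain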
Conditions: S. cerevisiae deletion strains, growth OD

Measured: normalized growth

O=C(NC1CCCCC1)N1CCN(c2ncccc2C(F)(F)F)CC1
inactive: locus YAL013W, strain DEP1, active compounds read low 1.01 | locus YBR229C, strain ROT2, active compounds read low 0.994 | locus YCL061C, strain MRC1, active compounds read low 0.984 | locus YDL101C, strain DUN1, active compounds read low 0.998 | locus YDL134C, strain PPH21, active compounds read low 0.982 | locus YDR150W, strain NUM1, active compounds read low 0.978 | locus YEL061C, strain CIN8, active compounds read low 0.998 | locus YGR078C, strain PAC10, active compounds read low 1 | locus YHR030C, strain SLT2, active compounds read low 0.994 | locus YHR087W, strain rtc3, active compounds read low 1.01 | locus YJR043C, strain POL32, active compounds read low 0.979 | locus YJR075W, strain HOC1, active compounds read low 0.99 | locus YKL190W, strain CNB1, active compounds read low 0.989 | locus YLR039C, strain RIC1, active compounds read low 1.01 | locus YLR058C, strain SHM2 (second series), active compounds read low 0.987 | locus YLR085C, strain ARP6, active compounds read low 0.996 | locus YLR262C, strain YPT6, active compounds read low 0.993 | locus YML094W, strain GIM5, active compounds read low 1.01 | locus YMR219W, strain ESC1, active compounds read low 0.991 | locus YMR263W, strain SAP30, active compounds read low 0.988 | locus YMR307W, strain GAS1, active compounds read low 0.851 | locus YNL128W, strain TEP1, active compounds read low 0.986 | locus YNL153C, strain GIM3, active compounds read low 0.988 | locus YNL298W, strain CLA4 (second series), active compounds read low 0.986 | locus YNL322C, strain KRE1, active compounds read low 1 | locus YNR030W, strain Alg12, active compounds read low 1 | locus YOL006C, strain TOP1, active compounds read low 0.966 | locus YPL055C, strain LGE1, active compounds read low 1.01 | locus YPL241C, strain CIN2, active compounds read low 0.985 | locus YPR135W, strain CTF4, active compounds read low 1.01

From PubChem BioAssay AID1159580 (chemical genetic matrix, 2015)
